Compounds without any hit were thinned out: in the full panel of roughly 79,000, 15% have a hit. Unmarked numbers belong to inactive results. Active and inactive are the calls of the source. No stated cut-off is given here; in the data, active means growth inhibition above about 70%; inactive means the rest.

Test [1] can be described thus: NCI Yeast Anticancer Drug Screen. Data for the rad50 strain (AID 155).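 Further: 0% = growth of vehicle-only cultures of the same strain.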 The following applies: S. cerevisiae rad50 strain growth inhibition, hits give high values. A digest of the protocol:
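Relative growth inhibition (compound vs vehicle) was measured in yeast with a defined repair-gene alteration.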

A short description of test [2]: NCI Yeast Anticancer Drug Screen. Data for the mec2-1 strain (AID 157). To be noted: S. cerevisiae mec2-1 strain, hits give high values. A digest of the protocol:
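Compounds were applied to mec2-1 yeast cells. Their growth was then compared with that of vehicle-treated cultures to give growth inhibition.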

The nature of test [3]: NCI Yeast Anticancer Drug Screen. Data for the sgs1 mgt1 strain (AID 161).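 Further: 0% = growth of cultures given vehicle only.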 To be noted: S. cerevisiae sgs1 mgt1 strain, hits give high values. A digest of the protocol:
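This yeast growth screen uses a strain with defined DNA-repair lesions; compound-treated growth is compared with vehicle-treated growth.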

A short description of test [4]: NCI Yeast Anticancer Drug Screen. Data for the cln2 rad14 strain (AID 165).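 Further: 0% = growth equal to vehicle treated cultures.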 The following applies: S. cerevisiae cln2 rad14 strain, hits give high values. A digest of the protocol:
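Strain: cln2 rad14 yeast, altered in cell cycle control and DNA damage repair. Read-out: growth inhibition vs vehicle.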

Test [5] is described as follows: NCI Yeast Anticancer Drug Screen. Data for the bub3 strain (AID 167). The following applies: S. cerevisiae bub3 mutant strain, hits give high values. A digest of the protocol: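 Screening used yeast with an engineered genetic alteration affecting cell cycle control. Compound-exposed cultures were compared with vehicle cultures, and reduced growth was taken as inhibition.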

Test [6] can be described thus: NCI Yeast Anticancer Drug Screen. Data for the mlh1 rad18 strain (AID 175). To be noted: S. cerevisiae mlh1 rad18 strain growth inhibition, hits give high values. A digest of the protocol:
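A repair-deficient yeast strain is exposed to test compound, and growth is scored relative to vehicle-treated controls.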

Where [7] appears, read: at 5.0 µM (retest, dose inferred, filed as 0.5).
Where [8] appears, read: at 50.0 µM (retest, dose inferred, filed as 5.0).

As for `CC(C)(C)C(=O)OC12/C(=N/O)CCCCCC1c1ccccc12` (configuration not stated), the growth inhibition was -17% in test [1] (setting [7]); 88% (active) in test [1] (setting [8]); 81.8% (active) in test [1] (at 50.0 µM); 6% in test [2] (setting [7]); 92% (active) in test [2] (setting [8]); 86% (active) in test [2] (at 50.0 µM). Also, the growth inhibition in test [3] (setting [7]) was -12%; in test [3] (setting [8]), 89% (active); in test [3] (at 50.0 µM), 81.2% (active); in test [4] (setting [7]) it was 31%; in test [4] (setting [8]), 96% (active); in test [4] (at 50.0 µM) it was 85.3% (active). Further, the growth inhibition was -9% in test [5] (setting [7]); 93% (active) in test [5] (setting [8]); 84.2% (active) in test [5] (at 50.0 µM); 14% in test [6] (setting [7]); 92% (active) in test [6] (setting [8]); 80.5% (active) in test [6] (at 50.0 µM).
Consider `Oc1ccc2cc(Br)ccc2c1O`, for which the growth inhibition in test [1] (setting [7]) is -28%; in test [1] (setting [8]), 97% (active); in test [1] (at 50.0 µM), 97.2% (active); in test [2] (setting [7]) it was -11%; in test [2] (setting [8]), 97% (active); in test [2] (at 50.0 µM), 98.3% (active). Besides, the growth inhibition in test [3] (setting [7]) was 10%; in test [3] (setting [8]) it was 98% (active); in test [3] (at 50.0 µM) it was 97.5% (active); in test [4] (setting [7]), -24%; in test [4] (setting [8]) it was 97% (active); in test [4] (at 50.0 µM), 97% (active). Moreover, the growth inhibition was -5% in test [5] (setting [7]); 98% (active) in test [5] (setting [8]); 98% (active) in test [5] (at 50.0 µM); -7% in test [6] (setting [7]); 97% (active) in test [6] (setting [8]); 98.2% (active) in test [6] (at 50.0 µM).
Turning to `CCOC(=O)C(=O)C1CCCCC1=O` (configuration not stated), the growth inhibition in test [1] (setting [7]) was 9%; in test [1] (setting [8]), 95% (active); in test [1] (at 50.0 µM) it was 98.5% (active); in test [2] (setting [7]) it was 6%; in test [2] (setting [8]), 98% (active); in test [2] (at 50.0 µM), 98.8% (active). For the same molecule, the growth inhibition in test [3] (setting [7]) was 5%; in test [3] (setting [8]), 92% (active); in test [3] (at 50.0 µM) it was 98.8% (active); in test [4] (setting [7]), 21%; in test [4] (setting [8]) it was 98% (active); in test [4] (at 50.0 µM), 98.8% (active). In addition, the growth inhibition in test [5] (setting [7]) is 6%; in test [5] (setting [8]), 98% (active); in test [5] (at 50.0 µM), 97% (active); in test [6] (setting [7]), 11%; in test [6] (setting [8]), 98% (active); in test [6] (at 50.0 µM), 98.8% (active).
For `O=C(Nc1ccccc1Cl)c1cccnc1`, the growth inhibition was -146% in test [1] (setting [7]); -174% in test [1] (setting [8]); 6.55% in test [1] (at 50.0 µM); -48% in test [2] (setting [7]); -56% in test [2] (setting [8]); 14.8% in test [2] (at 50.0 µM). Further, the growth inhibition in test [3] (setting [7]) was -56%; in test [3] (setting [8]), -70%; in test [3] (at 50.0 µM), 9.25%; in test [4] (setting [7]), -48%; in test [4] (setting [8]) it was -63%; in test [4] (at 50.0 µM), 51.6%. For the same molecule, the growth inhibition in test [5] (setting [7]) is -63%; in test [5] (setting [8]), -81%; in test [5] (at 50.0 µM), -7.4%; in test [6] (setting [7]), -112%; in test [6] (setting [8]), -123%; in test [6] (at 50.0 µM) it was 4.45%.
For `CC(=O)N1C=C2CCC3c4ccccc4NC3C2CC1` (configuration not stated), the growth inhibition is -2% in test [1] (setting [7]); 15% in test [1] (setting [8]); 33.2% in test [1] (at 50.0 µM); 1% in test [2] (setting [7]); 4% in test [2] (setting [8]); 4.05% in test [2] (at 50.0 µM). Besides, the growth inhibition in test [3] (setting [7]) was -4%; in test [3] (setting [8]) it was 13%; in test [3] (at 50.0 µM), 34.5%; in test [4] (setting [7]), -51%; in test [4] (setting [8]), 0%; in test [4] (at 50.0 µM), -29.1%. Moreover, the growth inhibition in test [5] (setting [7]) is -11%; in test [5] (setting [8]), 47%; in test [5] (at 50.0 µM), -4.6%; in test [6] (setting [7]), -7%; in test [6] (setting [8]), -2%; in test [6] (at 50.0 µM) it was 19.1%.
In the case of `O=C(/C(=C\I)c1ccccc1)c1ccccc1`, the growth inhibition in test [1] (setting [7]) is 6%; in test [1] (setting [8]), 6%; in test [1] (at 50.0 µM), 88.5% (active); in test [2] (setting [7]), -15%; in test [2] (setting [8]), -15%; in test [2] (at 50.0 µM), 92.5% (active). In addition, the growth inhibition in test [3] (setting [7]) is -8%; in test [3] (setting [8]), -8%; in test [3] (at 50.0 µM), 86.4% (active); in test [4] (setting [7]), -6%; in test [4] (setting [8]), -6%; in test [4] (at 50.0 µM), 89.9% (active). Moreover, the growth inhibition in test [5] (setting [7]) was -24%; in test [5] (setting [8]), -24%; in test [5] (at 50.0 µM), 90.2% (active); in test [6] (setting [7]), -13%; in test [6] (setting [8]), -13%; in test [6] (at 50.0 µM), 86.7% (active).
As for `CCCCCCC(=O)Nc1ccc(OC(=O)CCCCCC)c(=O)cc1`, the growth inhibition in test [1] (setting [7]) is 8%; in test [1] (setting [8]) it was 99% (active); in test [1] (at 50.0 µM), 98.8% (active); in test [2] (setting [7]), 36%; in test [2] (setting [8]) it was 100% (active); in test [2] (at 50.0 µM), 99.2% (active). Besides, the growth inhibition in test [3] (setting [7]) was 33%; in test [3] (setting [8]) it was 99% (active); in test [3] (at 50.0 µM), 99.3% (active); in test [4] (setting [7]) it was -14%; in test [4] (setting [8]), 99% (active); in test [4] (at 50.0 µM), 98% (active). The growth inhibition in test [5] (setting [7]) was 15%; in test [5] (setting [8]), 99% (active); in test [5] (at 50.0 µM), 99.2% (active); in test [6] (setting [7]), 26%; in test [6] (setting [8]), 99% (active); in test [6] (at 50.0 µM) it was 98.5% (active).
Consider `CCCCCCCCCCOC(=O)Nc1ccc(C)c(NC(=O)OCCCCCCCCCC)c1`, for which the growth inhibition in test [1] (setting [7]) was 0%; in test [1] (setting [8]) it was 1%; in test [1] (at 50.0 µM) it was 27.4%; in test [2] (setting [7]), 1%; in test [2] (setting [8]), -3%; in test [2] (at 50.0 µM), 13.4%. Also, the growth inhibition is 3% in test [3] (setting [7]); -13% in test [3] (setting [8]); 16.8% in test [3] (at 50.0 µM); 2% in test [4] (setting [7]); -13% in test [4] (setting [8]); 23.1% in test [4] (at 50.0 µM). The growth inhibition in test [5] (setting [7]) is 0%; in test [5] (setting [8]), -1%; in test [5] (at 50.0 µM) it was 55.2%; in test [6] (setting [7]), -1%; in test [6] (setting [8]), -3%; in test [6] (at 50.0 µM) it was 24.6%.
`CCCCc1cc2c(cc1O)CCC1C2CC[C@@]2(C)C1CC[C@@H]2O` (some centres not stated): the growth inhibition in test [1] (setting [7]) is 5%; in test [1] (setting [8]), 96% (active); in test [1] (at 50.0 µM) it was 67.5%; in test [2] (setting [7]), -6%; in test [2] (setting [8]), 95% (active); in test [2] (at 50.0 µM), 78.5% (active). The growth inhibition in test [3] (setting [7]) was -5%; in test [3] (setting [8]), 95% (active); in test [3] (at 50.0 µM), 80.6% (active); in test [4] (setting [7]), 2%; in test [4] (setting [8]), 97% (active); in test [4] (at 50.0 µM), 86.8% (active). Also, the growth inhibition is -27% in test [5] (setting [7]); 96% (active) in test [5] (setting [8]); 81.7% (active) in test [5] (at 50.0 µM); -2% in test [6] (setting [7]); 96% (active) in test [6] (setting [8]); 84.6% (active) in test [6] (at 50.0 µM).

The record behind these values is PubChem BioAssay (NCI).
